Measurements from PubChem BioAssay (EPA / NIEHS).
Where “and” joins values, the source holds several entries; their conditions need not be identical. Equal entries are not always repeated. More than one record can exist for a structure, and the calls need not agree. Calls of active or inactive are those of the source. Rule for the calls: active = hit-call score of the fitted dose curve at least 0.9, where 1 is the maximum; inactive = score below 0.9.

What was measured:
[1] = read-out: Thrombomodulin, THBD (gene 7056); test: BSK_CASM3C_Thrombomodulin: BioMAP Diversity Plus: CASM3C Assay for Thrombomodulin Biomarker Activity (AID 2283051); conditions: primary human coronary artery smooth muscle cells; actives raise or lower the signal;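 note: thrombomodulin protein level measured by ELISA 24 h after dosing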
[2] = read-out: Tissue Factor, F3 (gene 2152); test: BSK_CASM3C_TissueFactor: BioMAP Diversity Plus: CASM3C Assay for Tissue Factor Biomarker Activity (AID 2283052); conditions: primary human coronary artery smooth muscle cells; actives raise or lower the signal;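 note: cell surface tissue factor protein level read by ELISA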
[3] = read-out: Interferon-gamma inducible Protein 10 (IP10), CXCL10 (gene 3627); test: BSK_hDFCGF_IP10: BioMAP Diversity Plus: hDFCGF Assay for Interferon-gamma inducible Protein 10 (IP10) Biomarker Activity (AID 2283053); conditions: primary human foreskin fibroblasts; actives raise or lower the signal
Outline: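 IP-10 levels, quantified by ELISA, are taken from human foreskin fibroblast cultures 24 h after chemical treatment, with DMSO serving as negative control and baseline for bidirectional analysis.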

[4] = read-out: Urokinase-type plasminogen activator receptor (uPAR), PLAUR (gene 5329); test: BSK_CASM3C_uPAR: BioMAP Diversity Plus: CASM3C Assay for Urokinase-type plasminogen activator receptor (uPAR) Biomarker Activity (AID 2283054); conditions: primary human coronary artery smooth muscle cells; actives raise or lower the signal;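 note: cell-surface uPAR protein level quantified by ELISA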
[5] = read-out: Vascular cell adhesion molecule 1 (VCAM1), VCAM1 (gene 7412); test: BSK_CASM3C_VCAM1: BioMAP Diversity Plus: CASM3C Assay for Vascular cell adhesion molecule 1 (VCAM1) Biomarker Activity (AID 2283055); conditions: primary human coronary artery smooth muscle cells; actives raise or lower the signal;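 note: VCAM-1 protein level quantified by ELISA on the cells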
[6] = read-out: Collagen III, COL3A1 (gene 1281); test: BSK_hDFCGF_CollagenIII: BioMAP Diversity Plus: hDFCGF Assay for Collagen III Biomarker Activity (AID 2283056); conditions: primary human foreskin fibroblasts; actives raise or lower the signal
Outline: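 Human foreskin primary fibroblasts were exposed to test chemicals for 24 h, after which collagen III was quantified by ELISA. Activity was fitted bidirectionally against DMSO as negative control and baseline.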

[7] = read-out: Epidermal growth factor receptor (EGFR), EGFR (gene 1956); test: BSK_hDFCGF_EGFR: BioMAP Diversity Plus: hDFCGF Assay for Epidermal growth factor receptor (EGFR) Biomarker Activity (AID 2283057); conditions: primary human foreskin fibroblasts; actives raise or lower the signal
Outline: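 Measured by ELISA: EGFR levels on primary human foreskin fibroblasts 24 h after chemical treatment, analysed relative to DMSO with bidirectional fitting.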

[8] = read-out: Interleukin-8 (IL8), CXCL8 (gene 3576); test: BSK_hDFCGF_IL8: BioMAP Diversity Plus: hDFCGF Assay for Interleukin-8 (IL8) Biomarker Activity (AID 2283058); conditions: primary human foreskin fibroblasts; actives raise or lower the signal
Outline: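 hDFCGF human dermal fibroblasts; 24 h chemical exposure; IL-8 by ELISA; bidirectional curve fit vs DMSO baseline; gain or loss of signal scored.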

[9] = BSK_hDFCGF_Proliferation: Cell Proliferation Assessment in the BioMAP Diversity Plus: hDFCGF Assay (AID 2283059); conditions: primary human foreskin fibroblasts;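 note: curves fitted for both rise and fall of signal versus DMSO baseline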
Outline: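 Steps: dose primary human dermal fibroblasts (foreskin); […] fix in 10% TCA; stain with 0.1% SRB; read 560 nm; fit gain or loss of signal against DMSO.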

[10] = read-out: Macrophage colony-stimulating factor (MCSF), CSF1 (gene 1435); test: BSK_hDFCGF_MCSF: BioMAP Diversity Plus: hDFCGF Assay for Macrophage colony-stimulating factor (MCSF) Biomarker Activity (AID 2283060); conditions: primary human foreskin fibroblasts; actives raise or lower the signal
Outline: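 Human foreskin primary fibroblasts were treated with test chemical for 24 h, and M-CSF was then measured by ELISA. Data were fitted bidirectionally against DMSO as the negative control and activity baseline.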

[11] = BSK_hDFCGF_SRB: Viability Assessment in the BioMAP Diversity Plus: hDFCGF Assay (AID 2283061); conditions: primary human foreskin fibroblasts;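 note: cells exposed to compound for 24 h before the read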
Outline: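 Human foreskin primary fibroblasts were treated with compound and assessed 24 h after dosing. Total protein was measured by sulforhodamine B staining (0.1% SRB after 10% TCA fixation, 560 nm read) as a cytotoxicity marker, with bidirectional fitting against DMSO baseline.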

[12] = read-out: TIMP metallopeptidase inhibitor 1 (TIMP1), TIMP1 (gene 7076); test: BSK_hDFCGF_TIMP1: BioMAP Diversity Plus: hDFCGF Assay for TIMP metallopeptidase inhibitor 1 (TIMP1) Biomarker Activity (AID 2283062); conditions: primary human foreskin fibroblasts; actives raise or lower the signal
Outline: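 Primary human foreskin fibroblasts in the hDFCGF system were dosed with compound for 24 h, then TIMP-1 was measured by ELISA. Activity was fitted bidirectionally relative to DMSO control; parallel SRB staining assessed cytotoxicity.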

[13] = read-out: Monokine induced gamma interferon (MIG), CXCL9 (gene 4283); test: BSK_hDFCGF_MIG: BioMAP Diversity Plus: hDFCGF Assay for Monokine induced gamma interferon (MIG) Biomarker Activity (AID 2283063); conditions: primary human foreskin fibroblasts; actives raise or lower the signal
Outline: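 ELISA read-out of MIG from primary human dermal fibroblasts 24 h post-dosing. Gain or loss of signal fitted bidirectionally, DMSO as baseline.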

[14] = read-out: Matrix Metallopeptidase 1 (MMP1), MMP1 (gene 4312); test: BSK_hDFCGF_MMP1: BioMAP Diversity Plus: hDFCGF Assay for Matrix Metallopeptidase 1 (MMP1) Biomarker Activity (AID 2283064); conditions: primary human foreskin fibroblasts; actives raise or lower the signal
Outline: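 Primary human foreskin fibroblasts in the hDFCGF system were dosed with test chemical, and MMP1 was measured by ELISA 24 h later. Values come from bidirectional curve fitting against the DMSO baseline.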

[15] = read-out: Vascular cell adhesion molecule 1 (VCAM1), VCAM1 (gene 7412); test: BSK_hDFCGF_VCAM1: BioMAP Diversity Plus: hDFCGF Assay for Vascular cell adhesion molecule 1 (VCAM1) Biomarker Activity (AID 2283065); conditions: primary human foreskin fibroblasts; actives raise or lower the signal;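 for AC50: VCAM-1 protein level quantified by ELISA after 24 h chemical exposure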
Outline: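 Primary human foreskin fibroblasts (hDFCGF system) were dosed with chemical and VCAM-1 was measured by ELISA 24 h later. Bidirectional curve fitting used DMSO as negative control and activity baseline.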

[16] = read-out: Plasminogen activator inhibitor-1 (PAI1), SERPINE1 (gene 5054); test: BSK_hDFCGF_PAI1: BioMAP Diversity Plus: hDFCGF Assay for Plasminogen activator inhibitor-1 (PAI1) Biomarker Activity (AID 2283066); conditions: primary human foreskin fibroblasts; actives raise or lower the signal
Outline: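 PAI-1 levels, determined by ELISA, served as the endpoint in human foreskin fibroblast cultures exposed to compound for 24 h, with DMSO as baseline.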

[17] = read-out: Intercellular Adhesion Molecule 1 (ICAM1), ICAM1 (gene 3383); test: BSK_KF3CT_ICAM1: BioMAP Diversity Plus: KF3CT Assay for Intercellular Adhesion Molecule 1 (ICAM1) Biomarker Activity (AID 2283067); conditions: primary human keratinocytes with fibroblasts; actives raise or lower the signal
Outline: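 Human keratinocyte plus foreskin fibroblast primary co-culture was exposed to chemical for 24 h. ICAM-1 was then quantified by ELISA, and the data were fit bidirectionally against DMSO as the negative control and baseline.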

[18] = read-out: Interferon-gamma inducible Protein 10 (IP10), CXCL10 (gene 3627); test: BSK_KF3CT_IP10: BioMAP Diversity Plus: KF3CT Assay for Interferon-gamma inducible Protein 10 (IP10) Biomarker Activity (AID 2283068); conditions: primary human keratinocytes with fibroblasts; actives raise or lower the signal
Outline: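 KF3CT co-culture (keratinocytes + foreskin fibroblasts), 24 h compound, IP-10 by ELISA; bidirectional fit vs DMSO baseline.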

[19] = BSK_KF3CT_SRB: Viability Assessment in the BioMAP Diversity Plus: KF3CT Assay (AID 2283069); conditions: primary human keratinocytes with fibroblasts
Outline: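 Human primary keratinocyte plus foreskin fibroblast co-culture exposed to chemicals for 24 h. Total protein measured by 0.1% sulforhodamine B staining after 10% TCA fixation, read at 560 nm; bidirectional fitting versus DMSO baseline.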

[20] = read-out: Interleukin-1 alpha (IL1a), IL1A (gene 3552); test: BSK_KF3CT_IL1a: BioMAP Diversity Plus: KF3CT Assay for Interleukin-1 alpha (IL1a) Biomarker Activity (AID 2283070); conditions: primary human keratinocytes with fibroblasts; actives raise or lower the signal
Outline: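 Human keratinocyte plus foreskin fibroblast primary co-culture, sampled 24 h after chemical dosing. IL-1a measured by ELISA; responses fitted bidirectionally against DMSO baseline (negative control), so gain or loss of signal both count.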

Measured: AC50

CCc1cnc(C2=NC(C)(C(C)C)C(=O)N2)c(C(=O)O)c1 (stereo not drawn)
inactive: all assays above

Nc1nc(N)nc(NC2CC2)n1
inactive: all assays above

CCOP(=S)(OCC)OC(Cl)C(Cl)(Cl)Cl (stereo not drawn)
active: [1] 11.4 µM | [3] 26.3 µM | [6] 11.1 µM | [10] 31.8 µM | [15] 29.4 µM | [19] 26.7 µM
inactive: all other assays above

CCOP(=S)(OCC)Oc1ccc([N+](=O)[O-])cc1
active: [1] 15.4 µM | [3] 20 µM | [9] 14.2 µM | [10] 9.79 µM | [15] 20 µM | [16] 20 µM | [18] 32.7 µM
inactive: all other assays above

O=[N+]([O-])c1cc(C(F)(F)F)c(Cl)c([N+](=O)[O-])c1Nc1ncc(C(F)(F)F)cc1Cl
inactive: [1] | [2] | [12]
active: [2] 5.69 µM | [3] 2.13 µM and 7.1 µM | [4] 3.29 µM and 5.5 µM | [5] 2.86 µM and 7.2 µM | [6] 1.83 µM and 11.7 µM | [7] 1.92 µM and 5.48 µM | [8] 2.78 µM and 11.7 µM | [9] 546 nM and 1.8 µM | [10] 1.17 µM and 6.88 µM | [11] 810 nM and 9.49 µM | [12] 1.12 µM | [13] 1.32 µM and 8.98 µM | [14] 1.59 µM and 10.6 µM | [15] 954 nM and 7.64 µM | [16] 859 nM and 9.54 µM | [17] 1.15 µM and 9.82 µM | [18] 7.9 µM | [20] 867 nM and 6.33 µM

CCOP(=O)(SC(C)CC)N1CCSC1=O (stereo not drawn)
active: [18] 0.704 µM
not listed: [19]
inactive: all other assays above

C[N+]1(C)CCCCC1
inactive: all assays above

CCCCN(CC)c1c([N+](=O)[O-])cc(C(F)(F)F)cc1[N+](=O)[O-]
active: [3] 25.5 µM | [9] 27.9 µM | [10] 29.8 µM | [11] 30.1 µM | [14] 4.66 µM | [16] 31.1 µM | [18] 27.9 µM
inactive: all other assays above

CN1COCN(Cc2cnc(Cl)s2)C1=N[N+](=O)[O-]
inactive: all assays above

CN(C)[C@@H]1C(=O)C(C(N)=O)=C(O)[C@@]2(O)C(=O)C3=C(O)c4c(O)cccc4[C@@](C)(O)[C@H]3[C@H](O)[C@@H]12
inactive: [1] | [2] | [3] | [4] | [5] | [6] | [7] | [8] | [9] | [10] | [11] | [12] | [13] | [14] | [15] | [16] | [17] | [18] | [20]
active: [3] 29.9 µM | [9] 19.6 µM and 13.9 µM | [10] 23.3 µM | [13] 31.6 µM | [15] 28.6 µM

CCC(=O)Nc1ccc(Cl)c(Cl)c1
inactive: all assays above

CCNc1nc(Cl)nc(NC(C)(C)C#N)n1
active: [1] 3.97 µM | [4] 30.8 µM | [9] 12.2 µM | [16] 10.6 µM
not listed: [19]
inactive: all other assays above
